Drawing on PubChem BioAssay AID431 (Sanford-Burnham Center for Chemical Genomics, 2006), this text covers cytotoxicity for 62 compounds.

The campaign covered roughly 63,000 compounds. About 1,100 (1.7%) were called active. What follows is part of a selection rich in actives, with near analogues and random picks from the rest. Results with a measured potency or affinity are listed apart. Values without a mark were called inactive.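 Rule for the calls: active = compounds whose percent cytotoxicity in the single-dose primary screen, scaled between solvent and toxic-drug controls, exceeds 50; inactive = the rest.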

This experiment is described as follows: cytotoxicity in KRAS-transformed pancreatic duct cells, primary screen, cell-based, fluorescence, HTS (AID 431).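 Note: 0% = DMSO solvent wells and 100% = doxorubicin-treated wells.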 Particulars: HPDE-C7K KRASV12 cells, Alamar Blue viability, 48 h; at 10 µM; hits give high values. Background: Resazurin is reduced to fluorescent resorufin, in cell work by metabolically active cells.
As for `Cc1cccc(-c2c3c(=O)n(C)c(=O)n(C)c3cn2C(C)C)c1`, the cytotoxicity is -5.2%.

As for `O=C(Nc1ccc(S(=O)(=O)N2CCCc3ccccc32)cc1)C1CCCO1` (configuration not stated), the cytotoxicity is 12.3%.

`CC(C)(C)N1C(=O)Cc2c1nc(N)c1c(N)nc(N3CCCCC3CO)c(C#N)c21` (configuration not stated): the cytotoxicity is 59.9% (active). In the case of `O=C1c2ccccc2-c2onc3ccc(NCCCn4ccnc4)c1c23`, the cytotoxicity is 27.5%. As for `CCS(=O)(=O)CCSc1nc2ccccc2s1`, the figure is -6%; as for `O=C(c1ccco1)N1CCN(C(=O)c2cc(-c3ccncc3)nc3ccc(Br)cc23)CC1`, 1.3%; as for `CCC(c1nnnn1C(C)(C)C)N1CCN(c2cc(Cl)ccc2C)CC1` (configuration not stated), -6.4%. Regarding `O=C(Nc1ccc(Nc2ccccc2)cc1)c1ccco1`, the cytotoxicity was 66.8% (active). Turning to `CC(=O)c1sc(NC(=O)c2ccco2)nc1-c1ccccc1`, the cytotoxicity is 6.3%.

On to `c1nc(NCCN2CCOCC2)c2sc3nc(N4CCOCC4)c4c(c3c2n1)CCC4`, for which the cytotoxicity is 18.4%.

Consider `COc1ccc(C2CC(=O)c3c([nH]c(C(=O)OC(C)C)c3C)C2)cc1OC` (configuration not stated), for which the cytotoxicity was -16.2%.

In the case of `Cc1cccn2c(=O)c3cc(C(=O)N4CCN(C(=O)c5ccco5)CC4)n(C)c3nc12`, the cytotoxicity is -8.8%.

For `COc1ccc(NS(=O)(=O)c2ccc(NS(C)(=O)=O)cc2)cc1`, the cytotoxicity was -20.7%. The result for `Cc1cccc(N2CCN(c3cccc(C)c3)C2c2cccnc2)c1` reads 53.7% (active).

Regarding `CC(C)CCN1C(=O)c2ccc(C(=O)NCC3CCCO3)cc2C1=O` (configuration not stated), the cytotoxicity is -6.8%. The result for `COc1cc(C2C3C(=O)N(c4ccc(F)cc4)C(=O)C3ON2c2ccccc2)ccc1O` (configuration not stated) reads -1.5%. The result for `Cc1ccc(-c2cc(-c3ccc(F)cc3)nc(N)c2C#N)o1` reads 4.4%; that for `COc1ccc(NC(=O)C2CCCN2C(=O)NCc2ccccc2)c(OC)c1` (configuration not stated), -13.7%. As for `O=C(Cn1c(CN2CCCCC2)nc2ccccc2c1=O)NCc1ccco1`, the figure is -21.9%; as for `Cc1cc(C)c(S(N)(=O)=O)c(C)c1-n1cnnn1`, -18.5%; as for `Cc1cccc(-n2ncc3c(NCc4ccco4)ncnc32)c1`, 69.2% (active).

`CC(Oc1ccc(Cl)cc1Cl)c1nc(-c2ccccn2)no1` (configuration not stated): the cytotoxicity was 23.6%. As for `COc1ccc(Nc2cc(C)nc(-n3nc(C)cc3C)n2)cc1`, the figure is 79.2% (active).

For the compound `Cc1csc(NC(=O)c2nc3nc(C)cc(C)n3n2)n1`, the cytotoxicity was -16.1%. The result for `O=C(CN1CCOCC1)NCc1ccccc1` reads -11.4%; that for `C=CCOC(=O)C1=C(C)Nc2nnnn2C1c1cccc(OC)c1OC` (configuration not stated), 1.2%; that for `CCN(CCCNC(=O)c1[nH]c(C)c(C(C)=O)c1C)c1ccccc1`, 11.4%. As to `Cc1cnc(NC(=O)c2c(O)c3cccc4c3n(c2=O)CCC4)s1`, the cytotoxicity is 91.8% (active). For `O=C1COc2ccc(C(=O)c3ccccc3)cc2CN1`, the cytotoxicity was -4.7%. As for `O=c1c2c3nc4ccccc4nc3n(/N=C/c3ccco3)c2ncn1CCC1=CCCCC1`, the figure is 30%; as for `Cc1nc(-c2ccc(C(=O)O)cc2)cs1`, -9.4%. Take `NC(=O)CSc1nnc(CNc2ccc(F)cc2)n1CC1CCCO1` (configuration not stated): the cytotoxicity was -7.7%.

For `Cc1ccccc1C(=O)N1CCN(c2ccc(NC(=O)c3ccco3)cc2Cl)CC1`, the cytotoxicity is 14.5%. Consider `Cc1[nH]nc2c1C(c1ccc(F)cc1)C(C#N)=C(N)O2` (configuration not stated), for which the cytotoxicity was -10.6%. As to `COCCCN1C(=O)c2[nH]nc(-c3ccccc3O)c2C1c1cccc(Cl)c1` (configuration not stated), the cytotoxicity is 18.6%. The result for `CN1CCN(C(=O)CSc2nc(-c3cccs3)ccc2C#N)CC1` reads 15.2%. With `CCCNc1nc2c(c(=O)[nH]c(=O)n2C)n1CCC(C)C`, the cytotoxicity is 9%.

Take `CCN1CCN(C(=O)C2CCN(Cc3nc(-c4cccc(Cl)c4)oc3C)CC2)CC1`: the cytotoxicity is 1.9%.

For the compound `O=C(Nc1ccc(N2CCOCC2)c(Cl)c1)c1cccc(F)c1`, the cytotoxicity is 31.3%. For the compound `COC(=O)c1ccccc1NC(=O)CSc1nnnn1C1CCCCC1`, the cytotoxicity is 0.6%. `CC(C)(C)C1CCC2(CC1)C(C#N)=C(SCC(=O)NC1CCCCC1)NC(=O)C2C#N` (configuration not stated): the cytotoxicity was 54.5% (active). For the compound `CCOC(=O)CSC1=C(C#N)C(c2sccc2C)CC(=O)N1` (configuration not stated), the cytotoxicity was 52% (active). In the case of `C=CCN1C(=O)c2ccccc2Sc2ccc(C(=O)N3CCN(C)CC3)cc21`, the cytotoxicity was -13.7%.

In the case of `c1ccc(-c2nc(NCCCN3CCOCC3)c3ccccc3n2)cc1`, the cytotoxicity was 5.9%.

`COc1ccc(N2CCN(CCCNC(=O)CCCn3c(=O)[nH]c4ccsc4c3=O)CC2)cc1`: the cytotoxicity was 10.4%. As for `CN1C(=O)NC(NC(=O)c2cccs2)(C(F)(F)F)C1=O` (configuration not stated), the figure is -12.1%; as for `Cn1cc(/C=N/n2cnc3scc(-c4ccc(Cl)cc4)c3c2=O)c2ccccc21`, 77.5% (active). As for `COCCOC(=O)c1[nH]c2c(c1C)C(=O)CC(c1ccc(F)cc1)C2` (configuration not stated), the figure is 5.3%; as for `CCCCC(=O)Nc1ccc(C(=O)NCc2ccncc2)cc1`, -7.4%. As for `COc1ccc(-c2nnc(SCc3ccccc3)n2N)cc1`, the figure is -12.1%.

Take `Cc1cc(C)c2ccc(N)nc2c1O`: the cytotoxicity is 121% (active). The result for `COc1ccc(N2C(=O)C3CCCN3C2c2ccccc2OC)cc1` (configuration not stated) reads -10%; that for `CCCCCOc1ccc(OC(=O)c2ccncc2)cc1`, -0.5%; that for `COc1ccc(Oc2cn[nH]c2-c2ccc(O)cc2O)cc1`, 24.9%. On to `COc1cc(NC(=O)c2ccco2)c(OC)cc1NC(=O)c1cc(OC)c(OC)c(OC)c1`, for which the cytotoxicity was 50.8% (active).

With `O=C(Nc1ccc(C(=O)Oc2ccccc2)c(O)c1)c1ccco1`, the cytotoxicity is -1.3%. As for `Cc1cccc(N2CCN(C(=O)c3cn(C)c(=O)c4c3c3ccccc3n4C)CC2)c1C`, the figure is 88.5% (active); as for `COc1ccccc1-c1cc(-c2cc(Cl)ccc2O)n[nH]1`, -3.1%. As to `CCOC(=O)N1CCN(C(=O)Nc2ccc(Cl)cc2Cl)CC1`, the cytotoxicity was 0.2%. Regarding `CSc1nc2ccc(S(=O)(=O)NC3CCCCC3)cc2s1`, the cytotoxicity is 6.2%. The result for `O=C(Cc1cccs1)Nc1nc(-c2ccccc2)cs1` reads -14.2%; that for `Cc1[nH]c2ccc(-c3nnc(SCC(=O)c4ccc(F)cc4)o3)cc2c1C`, -0.1%.
